AMA1-RON2 inh – qHTS for Inhibitors of AMA1-RON; Towards Development of Antimalarial Drug Lead: Primary Screen | AlphaScreen AMA1-biotinylated RON2 peptide binding | 360,000 tested, 0.2% active | Potency, µM (series often up to 58.2 µM), for the others: top-dose activity change, negative = inhibition, hits mostly inhibitors | AID 720542, 2013;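 also: 0% = vehicle wells and -100% = peptide control; nearly all actives have a fitted effect of over 45% in size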
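AMA1 (3D7) with his tag at 25 nM final met compounds first, then biotinylated RON2 peptide at 25 nM; detection used donor plus acceptor beads, 10 µg/mL apiece, read by AlphaScreen after 30 min at room temperature.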
FMDV inh – High Throughput Screening for Foot and Mouth Disease Virus Antivirals; FMDV antiviral cell-based qHTS; Potency, µM (top dose mostly 57.9 µM), for the others: at the highest dose activity change, negative = inhibition, actives largely listed as inhibitors; 410,000 tested, 1.2% active; AID 1159524, 2015; calls by dose curve; tested in HEK293T cells; also: read-out not given here; nearly all actives have a fitted effect of over 45% in size
Sm TGR inh – qHTS Assay for the Inhibitors of Schistosoma Mansoni Peroxiredoxins; purified TGR, DTNB reduction, TNB absorbance 405 nm; Schistosoma mansoni thioredoxin glutathione reductase (TGR), Q962Y6; 360,000 tested, 3% active; Potency, µM (titrated, usually from 114 µM), inactives show at the highest dose activity change, negative = inhibition, actives largely listed as inhibitors; AID 485364, 2010; also: nearly all actives have a fitted effect of over 60% in size
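Kinetic colorimetric format: TGR-catalysed, NADPH-driven DTNB reduction monitored via TNB absorbance. Enzyme dispensed at 20 nM; compound exposure 15 min at room temperature before reaction start.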
AmpC inh detg – qHTS Inhibitors of AmpC Beta-Lactamase (assay with detergent). P00811. AmpC hydrolysis of nitrocefin, absorbance 480 nm, 0.01% Triton. Potency, µM (top dose mostly 114 µM), inactives show at the highest dose activity change, negative = inhibition, hits mostly inhibitors. 370,000 tested, 0.041% active. AID 485294, 2010;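 also: 0% = no-compound wells and -100% = no-enzyme wells; nearly all actives have a fitted effect of over 25% in size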
Target sequence (P00811 whole entry, looked up): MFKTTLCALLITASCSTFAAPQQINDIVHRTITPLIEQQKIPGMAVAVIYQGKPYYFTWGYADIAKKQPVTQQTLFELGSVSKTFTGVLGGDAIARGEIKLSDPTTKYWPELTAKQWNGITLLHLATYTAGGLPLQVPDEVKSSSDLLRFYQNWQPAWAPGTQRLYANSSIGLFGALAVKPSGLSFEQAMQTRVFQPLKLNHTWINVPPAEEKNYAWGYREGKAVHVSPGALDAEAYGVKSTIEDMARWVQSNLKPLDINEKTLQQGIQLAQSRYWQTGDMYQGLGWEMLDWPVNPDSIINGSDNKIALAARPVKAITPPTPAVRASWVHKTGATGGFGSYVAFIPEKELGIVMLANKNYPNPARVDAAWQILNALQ
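20 mM phosphate pH 7.0 + 0.01% (detergent screen) or 0.0001% Triton X-100; 5.3 nM AmpC reagent; cpd preinc 15 min RT; nitrocefin (800 uM stock) to start; A480 q20 s × 4 min; Activity was normalised to no-enzyme and no-compound control wells.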
AmpC no deterg – qHTS Inhibitors of AmpC Beta-Lactamase (assay without detergent); AmpC nitrocefin hydrolysis, absorbance 480 nm, 0.0001% Triton; AID 485341, 2010; 330,000 tested, 0.52% active; P00811; Potency, µM (titrated, usually from 57.1 µM), without a hit: top-dose activity change, negative = inhibition, actives largely listed as inhibitors;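 also: plate controls were no compound for no effect and no enzyme for full effect; nearly all actives have a fitted effect of over 20% in size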
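AmpC (5.3 nM in the dispensed reagent) in 20 mM phosphate pH 7.0 with 0.01% (detergent screen) or 0.0001% Triton X-100 was preincubated with compounds for 15 min at room temperature. Nitrocefin was then added from an 800 uM solution, and hydrolysis was followed at 480 nm.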
Starred values were filed as active, the others as inactive; ? = inconclusive; nt = no result shown; [ ] = remark or other dose. A selection: hits, their analogues and other compounds. The true share with any hit is near 4.1%. Unless noted, calls follow the shape of the dose curve; as a rule, active = well fitted curve in the direction sought with a large enough effect; inconclusive = small, poorly fitted or top-dose-only effect, or another doubt; inactive = no such curve, though single readings can be large; an effect the other way counts as inactive or inconclusive. Unless noted, % is scaled to controls: 0 for no effect and ±100 for the full control effect; potency is read from the fitted curve at half-maximal effect.

SMILES	AMA1-RON2 inh	FMDV inh	Sm TGR inh	AmpC inh detg	AmpC no deterg
O=C(Cn1nnc(-c2ccccc2F)n1)OCC(=O)c1ccccc1	20.1%	-6.7%	0.794µM*	8.6%	-19.6%
Cc1cccc(-n2cnc3cc(C(=O)NC4CCCCCC4)ccc32)c1	nt	3.1%	-2.3%	5.5%	nt
O=C1C=C(N2CCN(C3=CC(=O)CCC3)CC2)CCC1	36.9%	0.0%	20µM*	?	-23.4%
CC(=O)OC[C@@]12C(=O)[C@@H](O)[C@@H](C)[C@]3(C[C@@H](c4ccoc4)O[C@@H]3OC(C)=O)[C@H]1CCC[C@]21CO1	nt	-12.3%	nt	nt	nt
COc1ccc(CCNC(=O)CCc2c(C)c3cc4c(C)c(C)oc4cc3oc2=O)cc1OC	nt	-20.9%	-3.9%	11.0%	nt
CN1CCN(C(=O)C2=C[C@H](c3ccc(C(F)(F)F)cc3)C[C@H](OCCCCO)O2)CC1	11.6%	-6.8%	nt	nt	nt
CCN(CC)c1ncnc2c1ncn2[C@@H]1O[C@@H](COP(=O)(O)OP(=O)(O)C(Br)(Br)P(=O)(O)O)[C@H](O)[C@H]1O	nt	-2.4%	nt	nt	nt
COC(=O)/C(C)=C/CC12OC(C)(C)C3CC(C=C4C(=O)c5cc6c(c(CCC(C)(C)Cl)c5OC431)OC1(C)CCC(=C(C)C)C6C1)C2=O (centres undefined)	nt	-8.7%	nt	nt	nt
CC(=O)c1ccc(N2CCN(S(=O)(=O)c3ccc4c5c3CC(=O)N5CC(C)S4)CC2)cc1 (centres undefined)	13.4%	14.1µM*	?	-0.1%	58.1%
CN(N=O)C(=O)N[C@H]1C(O)OC(CO)[C@@H](O)[C@H]1O (some centres undefined)	nt	-2.1%	nt	nt	nt
O=C(CCN1CCN(c2ccccc2)CC1)c1ccc(Br)cc1	-9.7%	-2.6%	0.0%	0.4%	-6.0%
COC(=O)[C@@H]1C[C@H](NC(=O)c2cc(C(F)(F)F)ccc2Cl)CN1Cc1cccc(O)c1	nt	-11.4%	nt	nt	nt
CCc1nc(N2CCOCC2)c(C#N)c2c1CCCC2	12.2%	?	-5.0%	?	8.0%
O=C1c2cc(CO)cc(O)c2C(=O)c2c(O[C@@H]3OC(CO)[C@@H](O)[C@@H](O)[C@@H]3O)cccc21 (some centres undefined)	-10.1%	-17.1%	nt	nt	nt
O=C(c1ccc(Br)o1)N1CCN(c2ccccn2)CC1	-2.6%	4.6%	-0.7%	-1.1%	4.4%
Cn1ncnc2c(=O)n(C)c(=O)nc1-2	12.9%	1.58µM*	-31.9%	?	-5.6%
Cc1nc2c(OCc3ccc(C#N)cc3)cccn2c1N(C)Cc1cccs1	-13.6%	28.2µM*	nt	nt	nt
COc1cccc(-c2nc3cc(SC)ccc3cc2CN(C(=O)c2csc(C)n2)C2CC2)c1	nt	28.2µM*	nt	nt	nt
O=C(C=Cc1ccccc1O)c1ccccc1O	-14.8%	?	nt	nt	nt
Cc1noc(/C=C/c2ccco2)c1S(=O)(=O)N1CCC(C(=O)N(C)Cc2ccccc2)CC1	-13.9%	-7.4%	12.6µM*	-10.8%	44.5%
O=C(CCl)c1ccc2[nH]c(=O)oc2c1	2.6%	?	11.2µM*	-4.5%	16.4%
COc1ccc(F)cc1-c1cc(NC=O)c2ncc(-c3cc(OC)c(OC)c(OC)c3)n2c1	-0.6%	31.6µM*	nt	nt	nt
COc1ccc(-c2c(C)nn3c(N)c(-c4ccccc4)cnc23)cc1OC	96.3%	13.5%	39.8µM*	-7.4%	38.0%
Cc1ccc(C(=O)NCC(c2ccc(Cl)cc2)N2CCCCC2)cc1 (centres undefined)	nt	-19.7%	5.6%	4.9%	nt
CCC(C)NC(=O)c1sc2nc(C)c(C(=O)Nc3ccc(C)cc3C)c(-c3ccccc3Cl)c2c1N (centres undefined)	nt	-10.5%	-0.8%	-0.2%	nt
SMILES	AMA1-RON2 inh	FMDV inh	Sm TGR inh	AmpC inh detg	AmpC no deterg
O=C1C2CC=C(Cl)CC2C(=O)N1CCN1CCOCC1 (centres undefined)	8.1%	-10.1%	-1.4%	?	-12.9%
Cc1[nH]c2ccccc2c1C(c1ccncc1)N1CCN(c2ccccn2)CC1 (centres undefined)	-21.6%	-21.6%	1µM*	-2.9%	47.1%
CCOC(=O)c1c(-c2ccc(C)o2)csc1NC(=O)COC(=O)c1cccs1	-0.5%	?	14.1µM*	-12.4%	-51.8%
COc1cc(OC)cc(C(=O)Nc2nc3ccccc3[nH]2)c1	-4.8%	-36.5%	-8.8%	-1.9%	-22.4%
CCc1ccc2nc(N3CCN(C(=O)c4ccccc4)CC3)sc2c1	nt	?	-4.0%	-0.1%	nt
COc1ccc(N2CCN(c3csc4ccc(Cl)cc4c3=O)CC2)cc1	nt	-15.3%	-2.8%	18.4%	nt
COc1ccccc1NC(=O)C1CCC(CNS(=O)(=O)c2ccc3c(c2)CC(C)N3C(C)=O)CC1 (centres undefined)	nt	31.6µM*	-0.6%	-13.4%	nt
N#Cc1nc(COc2cccc(Cl)c2)oc1NCCN1CCOCC1	5.4%	14.5%	35.5µM*	4.4%	77.5%
CCCCN1Cc2c(nc3cc(-c4ccco4)[nH]n3c2=O)C1=O	5.6%	13.0%	20µM*	1.9%	-56.3%
CCCC(C)C(=O)OCC(=O)Nc1ccc(Br)cc1 (centres undefined)	nt	nt	44.7µM*	-0.1%	-23.2%
CN(C)S(=O)(=O)c1ccc(Nc2nc(C3CC3)nc3c2nnn3Cc2ccccc2Cl)cc1	-3.5%	5.01µM*	6.6%	0.7%	-11.0%
O=C(CSc1ccc(-c2nc3ccccc3[nH]2)cn1)Nc1ccc2c(c1)OCCO2	-1.6%	nt	4.7%	-2.7%	0.562µM*
O=C1CC(N2CCC(C(=O)N3CCCCC3)CC2)C(=O)N1 (centres undefined)	-0.7%	-8.9%	31.6µM*	?	-14.7%
CC(C)Oc1ccc(C(=O)Nc2nc3ccccc3[nH]2)cc1	69.2%	7.94µM*	3.4%	?	-27.0%
Cc1ccc2c(c1)N(C(=O)N1CCC(C(=O)NC3CCCCCC3)CC1)CC(C)O2 (centres undefined)	nt	-3.6%	2.3%	19.7%	nt
Cc1ccc(N2C(=O)NC(=O)C3(Cc4ccccc4N4CCN(c5ccccc5)CC43)C2=O)cc1 (centres undefined)	0.2%	55.2%	17.8µM*	-11.6%	-24.3%
CCOC(=O)C1CCCN(Cc2cc(Br)c(OC)cc2OC)C1 (centres undefined)	-26.2%	-20.3%	-1.3%	-10.4%	-1.3%
CCOC(=O)c1ccccc1NC(=O)Cn1ncc2c1-c1ccccc1OC2	nt	-15.3%	3.6%	18.4%	nt
COC(=O)c1cnn(-c2ccc(Cl)cc2)c1/C=N/NC(N)=S	93.0%	14.1µM*	21.5%	5.2%	-38.7%
COc1cccc(CN(C(=O)/C=C/c2ccco2)C2CCS(=O)(=O)C2)c1 (centres undefined)	0.4%	31.6%	7.94µM*	1.3%	80.6%
O=C(COc1ccccc1F)Nc1ccc2oc(-c3cccc(Cl)c3)nc2c1	nt	-7.7%	8.3%	20.0%	nt
CN(c1ccccc1C(=O)NCC1CCCO1)S(C)(=O)=O (centres undefined)	-4.5%	1.8%	-5.3%	0.5%	0.159µM*
Cc1ccc(Nc2ccc([N+](=O)[O-])nc2[N+](=O)[O-])cc1	-5.0%	-17.9%	44.7µM*	1.0%	-14.9%
CCOC(=O)c1cc(-c2ccccc2)n(CCC(=O)NCCc2ccc(C)cc2)c1C	nt	-21.5%	2.9%	10.9%	nt
CCOC(=O)[C@]12Cc3cc(OC)ccc3[C@H]1N(C)C(=O)c1ccccc12	1.2%	?	nt	nt	nt
CC1(C)Cc2c(C#N)c(NCc3ccco3)nc(-c3ccco3)c2CO1	-4.1%	-21.5%	7.94µM*	-4.0%	-31.9%
CC(C)(C)c1ccc(/C=C(\c2nc3ccccc3[nH]2)S(=O)(=O)c2ccccc2)cc1	-6.9%	20µM*	nt	nt	nt
